Reference: the supplement of paper PMC10849652
About 7,900 targets were measured; listed, in parts, are those with a hit and a random draw of the rest. About 0.6% of all pairs of compound and target were hits. A number with no mark means an inactive call.

Assays:
Assay in all cases: log2 fold change, soluble protein after heating vs DMSO (PISA); higher = thermal stabilisation; K562 cells, 10 uM, 30 min; active = over 0.2 and 3.5 SD of the protein, either way, in both replicates (recomputed)
[1] = compound: CC[C@@H]1C(=O)N(C)c2cnc(Nc3ccc(C(=O)NC4CCN(C)CC4)cc3OC)nc2N1C1CCCC1
In short: (§1)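 Soluble protein was quantified by TMTpro 16plex LC-MS/MS after channel sums were equalised. It was obtained as the supernatant after 21,000xg for 90 min from pooled aliquots of K562 cells (2×10^6 cells/mL, 10 μM compound, 30 min) heated for 3 min across 48°C-58°C and extracted in PBS with 0.5% NP-40 at 4°C. Thermal stability values are relative to control samples and come from duplicates. They are given as log2 fold changes.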

volasertib = compound: CC[C@@H]1C(=O)N(C)c2cnc(Nc3ccc(C(=O)N[C@H]4CC[C@H](N5CCN(CC6CC6)CC5)CC4)cc3OC)nc2N1C(C)C [volasertib]
In short: as §1

[2] = compound: CC[C@H](C)N1C=C(C2=C(C=C(C=C21)C3=CN=C(C=C3)N4CCNCC4)C(=O)NCC5=C(C=C(NC5=O)C)C)C
In short: as §1

epoxomicin = compound: CC[C@H](C)[C@@H](C(=O)N[C@@H]([C@@H](C)O)C(=O)N[C@@H](CC(C)C)C(=O)[C@]1(CO1)C)NC(=O)[C@H]([C@@H](C)CC)N(C)C(=O)C [epoxomicin]
In short: as §1

[3] = compound: CCn1c(C(=O)N(C2CC2)C2CC2)cc2c3c(ncn3C)c(Nc3cc(C)n(C)n3)nc21
In short: as §1

[4] = compound: CCn1cc(-c2ccnc3[nH]c(-c4cccc(CN(C)C)c4)cc23)c(-c2ccc(NC(=O)N(C)C)cc2)n1
In short: as §1

[5] = compound: CN(C)CC(=O)Nc1ccc2[nH]c(=O)c3ccccc3c2c1
In short: as §1

rosiglitazone = compound: CN(CCOC1=CC=C(C=C1)C[C@H]2C(=O)NC(=O)S2)C3=CC=CC=N3 (racemic) [rosiglitazone]
In short: as §1

[6] = compound: CN1C2=C(C3=C1C(=O)N(N=C3)CC4=CC(=CC=C4)N)SC(=C2)S(=O)C
In short: as §1

[7] = compound: CN1CCC(CNc2ccc3ncc(-c4cccc(OC(F)(F)F)c4)n3n2)CC1
In short: as §1

saracatinib = compound: CN1CCN(CCOc2cc(OC3CCOCC3)c3c(Nc4c(Cl)ccc5c4OCO5)ncnc3c2)CC1 [saracatinib]
In short: as §1

sotrastaurin = compound: CN1CCN(c2nc(C3=C(c4c[nH]c5ccccc45)C(=O)NC3=O)c3ccccc3n2)CC1 [sotrastaurin]
In short: as §1

alvocidib = compound: CN1CC[C@H](c2c(O)cc(O)c3c(=O)cc(-c4ccccc4Cl)oc23)[C@H](O)C1 [alvocidib]
In short: as §1

Tubastatin A = compound: CN1CCc2c(c3ccccc3n2Cc2ccc(C(=O)NO)cc2)C1 [Tubastatin A]
In short: as §1

[8] = compound: CNC(=O)C1=CC=CC=C1NC2=NC(=NC=C2Cl)NC3=C(C=C(C=C3)N4CCOCC4)OC
In short: as §1

defactinib = compound: CNC(=O)c1ccc(Nc2ncc(C(F)(F)F)c(NCc3nccnc3N(C)S(C)(=O)=O)n2)cc1 [defactinib]
In short: as §1

rucaparib = compound: CNCc1ccc(-c2[nH]c3cc(F)cc4c3c2CCNC4=O)cc1 [rucaparib]
In short: as §1

[9] = compound: CNc1nc(-c2ccc3c(N)n[nH]c3c2)cc(N2C[C@@H](C(=O)NC3CCCCC3)CC[C@H]2C)n1
In short: as §1

encorafenib = compound: COC(=O)N[C@@H](C)CNc1nccc(-c2cn(C(C)C)nc2-c2cc(Cl)cc(NS(C)(=O)=O)c2F)n1 [encorafenib]
In short: as §1

[10] = compound: COC(=O)[C@H](CCSC)NC(=O)C1=C(C=C(C=C1)NC[C@H](CS)N)C2=CC=CC=C2
In short: as §1

UniProt Q8NBU5, sequence (Q8NBU5 whole entry, looked up): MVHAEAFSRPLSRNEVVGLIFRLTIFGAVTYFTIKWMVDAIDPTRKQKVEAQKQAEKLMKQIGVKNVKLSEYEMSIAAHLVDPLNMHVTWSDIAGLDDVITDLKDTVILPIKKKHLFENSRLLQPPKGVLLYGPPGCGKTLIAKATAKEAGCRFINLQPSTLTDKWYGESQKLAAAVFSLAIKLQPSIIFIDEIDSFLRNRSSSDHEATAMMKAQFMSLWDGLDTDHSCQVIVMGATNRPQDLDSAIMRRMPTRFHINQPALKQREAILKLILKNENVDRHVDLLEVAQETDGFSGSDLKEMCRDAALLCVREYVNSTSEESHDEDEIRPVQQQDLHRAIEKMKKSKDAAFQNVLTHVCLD
UniProt O15440, sequence (O15440 whole entry, looked up): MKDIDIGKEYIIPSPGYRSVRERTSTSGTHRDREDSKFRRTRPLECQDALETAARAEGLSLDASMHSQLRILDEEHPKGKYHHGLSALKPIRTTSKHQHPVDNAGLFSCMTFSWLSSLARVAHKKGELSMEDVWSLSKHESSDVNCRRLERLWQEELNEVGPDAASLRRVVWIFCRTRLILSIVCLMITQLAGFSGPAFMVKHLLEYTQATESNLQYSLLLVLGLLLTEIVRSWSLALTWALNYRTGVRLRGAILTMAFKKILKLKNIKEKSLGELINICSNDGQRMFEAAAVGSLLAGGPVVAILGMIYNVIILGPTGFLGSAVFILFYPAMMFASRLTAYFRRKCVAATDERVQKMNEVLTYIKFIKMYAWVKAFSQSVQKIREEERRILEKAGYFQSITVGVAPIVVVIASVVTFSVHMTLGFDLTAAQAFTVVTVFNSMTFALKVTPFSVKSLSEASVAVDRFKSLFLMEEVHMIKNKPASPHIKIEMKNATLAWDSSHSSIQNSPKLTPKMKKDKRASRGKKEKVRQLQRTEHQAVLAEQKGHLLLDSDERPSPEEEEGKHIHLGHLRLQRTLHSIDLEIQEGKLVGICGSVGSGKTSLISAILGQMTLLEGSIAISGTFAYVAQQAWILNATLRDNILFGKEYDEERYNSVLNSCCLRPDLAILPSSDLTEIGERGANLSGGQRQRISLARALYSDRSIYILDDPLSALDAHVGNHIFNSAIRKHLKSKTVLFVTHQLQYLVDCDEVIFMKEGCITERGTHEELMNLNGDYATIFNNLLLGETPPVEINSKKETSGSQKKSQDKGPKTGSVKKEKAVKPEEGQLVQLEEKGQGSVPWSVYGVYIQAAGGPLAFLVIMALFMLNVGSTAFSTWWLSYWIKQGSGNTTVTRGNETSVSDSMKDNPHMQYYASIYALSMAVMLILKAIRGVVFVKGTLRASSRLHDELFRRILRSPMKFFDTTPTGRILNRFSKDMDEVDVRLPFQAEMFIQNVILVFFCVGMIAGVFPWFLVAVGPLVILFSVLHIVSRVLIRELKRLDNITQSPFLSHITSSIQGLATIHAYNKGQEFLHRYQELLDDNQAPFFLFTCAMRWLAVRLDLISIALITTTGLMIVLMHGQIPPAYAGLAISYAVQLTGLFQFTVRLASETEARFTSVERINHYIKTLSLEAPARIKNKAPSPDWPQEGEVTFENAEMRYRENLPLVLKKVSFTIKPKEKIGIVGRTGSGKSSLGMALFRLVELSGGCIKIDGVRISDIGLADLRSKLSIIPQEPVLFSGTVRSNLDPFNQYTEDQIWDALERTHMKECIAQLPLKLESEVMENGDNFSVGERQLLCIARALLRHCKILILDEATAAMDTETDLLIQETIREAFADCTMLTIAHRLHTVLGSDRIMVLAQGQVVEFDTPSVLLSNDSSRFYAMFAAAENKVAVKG
UniProt Q8N6D5, sequence (Q8N6D5 whole entry, looked up): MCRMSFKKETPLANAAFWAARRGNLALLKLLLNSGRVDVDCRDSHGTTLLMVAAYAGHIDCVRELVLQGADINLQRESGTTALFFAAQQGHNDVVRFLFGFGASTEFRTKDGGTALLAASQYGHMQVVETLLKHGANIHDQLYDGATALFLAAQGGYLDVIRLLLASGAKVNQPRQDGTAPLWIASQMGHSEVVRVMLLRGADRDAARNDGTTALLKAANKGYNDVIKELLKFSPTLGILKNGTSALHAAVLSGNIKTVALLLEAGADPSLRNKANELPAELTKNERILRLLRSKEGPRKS
UniProt Q9H8Y5, sequence (Q9H8Y5 whole entry, looked up): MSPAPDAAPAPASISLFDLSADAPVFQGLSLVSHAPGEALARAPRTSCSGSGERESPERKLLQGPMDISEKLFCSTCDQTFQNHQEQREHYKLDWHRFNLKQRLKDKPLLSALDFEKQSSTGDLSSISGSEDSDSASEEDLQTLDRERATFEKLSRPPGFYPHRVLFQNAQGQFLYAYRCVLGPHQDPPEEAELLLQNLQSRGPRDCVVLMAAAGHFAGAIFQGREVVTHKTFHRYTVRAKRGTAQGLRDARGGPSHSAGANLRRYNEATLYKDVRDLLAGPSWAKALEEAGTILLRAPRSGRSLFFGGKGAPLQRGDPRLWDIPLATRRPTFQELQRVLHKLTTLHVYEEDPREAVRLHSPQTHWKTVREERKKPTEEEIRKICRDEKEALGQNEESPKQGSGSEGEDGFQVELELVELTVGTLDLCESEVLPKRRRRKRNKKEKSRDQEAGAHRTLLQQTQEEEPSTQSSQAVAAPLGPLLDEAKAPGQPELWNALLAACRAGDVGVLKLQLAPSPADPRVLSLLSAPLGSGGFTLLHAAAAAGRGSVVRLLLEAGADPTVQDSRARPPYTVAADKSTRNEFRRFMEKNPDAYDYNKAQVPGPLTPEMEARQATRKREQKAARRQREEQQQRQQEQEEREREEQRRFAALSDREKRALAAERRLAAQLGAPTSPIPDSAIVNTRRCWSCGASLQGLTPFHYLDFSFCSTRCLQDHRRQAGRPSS
UniProt Q9NRZ7, sequence (Q9NRZ7 whole entry, looked up): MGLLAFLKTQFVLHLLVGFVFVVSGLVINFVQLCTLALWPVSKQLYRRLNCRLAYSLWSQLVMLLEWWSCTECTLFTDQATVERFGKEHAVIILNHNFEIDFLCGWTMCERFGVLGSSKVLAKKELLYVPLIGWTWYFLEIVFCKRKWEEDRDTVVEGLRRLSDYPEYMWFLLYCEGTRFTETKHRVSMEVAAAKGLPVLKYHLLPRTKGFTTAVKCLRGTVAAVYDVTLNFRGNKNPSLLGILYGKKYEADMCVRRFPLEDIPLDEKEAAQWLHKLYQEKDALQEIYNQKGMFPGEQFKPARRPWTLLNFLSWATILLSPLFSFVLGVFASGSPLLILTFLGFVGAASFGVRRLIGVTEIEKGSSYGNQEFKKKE
UniProt Q7Z569, sequence (Q7Z569 whole entry, looked up): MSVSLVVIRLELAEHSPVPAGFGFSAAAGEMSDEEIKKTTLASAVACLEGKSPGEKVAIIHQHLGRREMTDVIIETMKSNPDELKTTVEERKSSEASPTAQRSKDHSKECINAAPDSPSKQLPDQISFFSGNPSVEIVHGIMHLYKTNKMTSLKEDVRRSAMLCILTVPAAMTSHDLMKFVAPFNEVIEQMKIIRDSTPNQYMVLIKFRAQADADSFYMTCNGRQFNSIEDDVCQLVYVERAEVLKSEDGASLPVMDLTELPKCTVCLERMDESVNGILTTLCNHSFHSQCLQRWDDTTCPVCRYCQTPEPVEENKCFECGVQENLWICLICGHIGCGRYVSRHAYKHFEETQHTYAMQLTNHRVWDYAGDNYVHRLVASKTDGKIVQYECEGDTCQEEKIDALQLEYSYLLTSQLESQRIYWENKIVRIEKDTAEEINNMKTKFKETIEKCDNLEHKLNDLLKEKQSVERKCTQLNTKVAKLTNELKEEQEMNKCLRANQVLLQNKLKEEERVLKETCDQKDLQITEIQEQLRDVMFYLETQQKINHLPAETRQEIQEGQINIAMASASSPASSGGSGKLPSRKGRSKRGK
UniProt P11117, sequence (P11117 whole entry, looked up): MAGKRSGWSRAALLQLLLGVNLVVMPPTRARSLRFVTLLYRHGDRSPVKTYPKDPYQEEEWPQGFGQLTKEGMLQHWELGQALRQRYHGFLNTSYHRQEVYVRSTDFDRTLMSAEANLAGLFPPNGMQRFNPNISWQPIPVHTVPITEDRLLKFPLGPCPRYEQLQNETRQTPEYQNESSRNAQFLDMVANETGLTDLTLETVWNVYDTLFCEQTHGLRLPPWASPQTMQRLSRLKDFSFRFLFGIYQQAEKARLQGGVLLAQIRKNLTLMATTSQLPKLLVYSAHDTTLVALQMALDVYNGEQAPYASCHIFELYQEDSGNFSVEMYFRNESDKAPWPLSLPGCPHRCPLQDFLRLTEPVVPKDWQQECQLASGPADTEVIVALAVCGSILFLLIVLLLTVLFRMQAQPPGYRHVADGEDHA
UniProt Q9Y679, sequence (Q9Y679 whole entry, looked up): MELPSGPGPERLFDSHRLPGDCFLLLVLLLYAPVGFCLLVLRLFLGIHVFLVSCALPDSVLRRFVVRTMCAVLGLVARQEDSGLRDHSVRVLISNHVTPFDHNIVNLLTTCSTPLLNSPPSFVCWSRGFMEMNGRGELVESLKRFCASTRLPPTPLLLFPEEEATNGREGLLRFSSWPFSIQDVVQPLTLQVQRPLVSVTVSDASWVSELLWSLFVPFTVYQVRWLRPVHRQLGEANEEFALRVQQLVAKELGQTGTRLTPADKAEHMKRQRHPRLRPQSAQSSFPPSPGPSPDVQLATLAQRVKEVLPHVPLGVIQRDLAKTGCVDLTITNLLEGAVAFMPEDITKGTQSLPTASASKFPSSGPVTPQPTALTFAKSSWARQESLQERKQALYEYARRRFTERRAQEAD
UniProt P54709, sequence (P54709 whole entry, looked up): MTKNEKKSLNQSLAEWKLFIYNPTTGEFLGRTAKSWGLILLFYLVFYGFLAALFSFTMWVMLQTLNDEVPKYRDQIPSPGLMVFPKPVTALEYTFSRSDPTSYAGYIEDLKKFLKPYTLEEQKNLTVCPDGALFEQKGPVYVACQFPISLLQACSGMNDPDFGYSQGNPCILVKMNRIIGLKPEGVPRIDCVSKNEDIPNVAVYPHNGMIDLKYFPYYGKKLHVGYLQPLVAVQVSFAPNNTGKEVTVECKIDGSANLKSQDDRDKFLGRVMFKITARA

Row | Target | log2 fold change [1] | log2 fold change (volasertib) | log2 fold change [2] | log2 fold change (epoxomicin) | log2 fold change [3] | log2 fold change [4] | log2 fold change [5] | log2 fold change (rosiglitazone) | log2 fold change [6] | log2 fold change [7] | log2 fold change (saracatinib) | log2 fold change (sotrastaurin) | log2 fold change (alvocidib) | log2 fold change (Tubastatin A) | log2 fold change [8] | log2 fold change (defactinib) | log2 fold change (rucaparib) | log2 fold change [9] | log2 fold change (encorafenib) | log2 fold change [10]
1 | ALDH2 (UniProt P05091) | -0.025 | 0.06 | -0.009 | -0.038 | -0.017 | -0.042 | 0.029 | 0.058 | -0.048 | -0.006 | 0.007 | -0.099 | -0.04 | -0.032 | 0.078 | -0.055 | -0.099 | 0.026 | 0.013 | -0.03
2 | AGPAT3 isoform 3 (UniProt Q9NRZ7) | -0.095 | -0.211 (active) | 0.017 | 0.02 | 0.004 | -0.082 | 0.012 | 0.011 | -0.069 | 0.001 | 0.01 | -0.084 | -0.061 | 0.019 | 0.012 | -0.037 | -0.036 | -0.045 | -0.001 | 0.008
3 | AIFM2 (UniProt Q9BRQ8) | 0.002 | -0.035 | -0.058 | -0.035 | -0.025 | -0.017 | 0.003 | 0.001 | -0.069 | 0.068 | 0.017 | 0.08 | -0.02 | -0.026 | -0.016 | -0.029 | 0.011 | 0.003 | -0.017 | -0.01
4 | ACP2 (UniProt P11117) | -0.156 | -0.151 | -0.068 | 0.019 | 0.004 | -0.02 | -0.029 | 0.006 | 0.013 | -0.14 | 0.026 | 0.022 | 0.003 | -0.036 | -0.006 | 0.01 | -0.089 | -0.055 | 0.018 | -0.006
5 | ATAD1 (UniProt Q8NBU5) | -0.008 | -0.127 | 0.056 | 0.065 | -0.013 | -0.027 | 0.064 | 0.021 | -0.033 | -0.046 | -0.044 | 0.029 | -0.007 | 0.008 | -0.032 | -0.029 | 0.018 | 0.136 | 0.017 | -0.042
6 | BLVRB (UniProt P30043) | 0.008 | 0.046 | 0.012 | 0.161 | 0.023 | -0.078 | 0.014 | 0.017 | -0.049 | 0.127 | 0.101 | -0.047 | -0.083 | -0.002 | 0.058 | -0.045 | 0.043 | 0.061 | -0.007 | -0.003
7 | AUP1 (UniProt Q9Y679) | -0.132 | -0.253 | 0.032 | 0.046 | -0.002 | -0.028 | 0.089 | 0.12 | 0.014 | -0.24 (active) | 0.052 | -0.116 | -0.062 | 0.031 | -0.062 | -0.015 | -0.04 | -0.041 | 0.029 | -0.037
8 | ANKRD29 (UniProt Q8N6D5) | -0.021 | -0.27 | -0.152 | 0 | -0.137 | -0.233 | 0.025 | 0.111 | -0.039 | -0.043 | -0.089 | -0.011 | -0.016 | 0.27 | -0.02 | -0.04 | -0.227 | 0.118 | 0 | -0.038
9 | ABHD16A (UniProt O95870) | 0.134 | 0.079 | -0.01 | -0.008 | -0.092 | -0.09 | -0.018 | -0.003 | -0.076 | 0.283 | 0.01 | 0.214 | -0.033 | 0.004 | 0.031 | -0.065 | -0.017 | 0.162 | -0.05 | 0.031
10 | BRAP (UniProt Q7Z569) | -0.092 | -0.23 | 0.033 | -0.093 | -0.02 | 0.086 | 0.02 | 0.02 | 0.06 | -0.158 | -0.04 | -0.198 | -0.042 | 0.046 | 0.057 | -0.087 | 0.076 | -0.024 | 0.042 | -0.064
11 | ATP1B3 (UniProt P54709) | 0.06 | 0.094 | -0.022 | -0.033 | 0.04 | -0.028 | 0.012 | -0.011 | -0.063 | 0.168 | -0.019 | 0.084 | -0.038 | -0.014 | 0.004 | -0.047 | -0.033 | 0.016 | -0.023 | 0.034
12 | BRD4 (UniProt O60885) | 1.89 (active) | 2.02 (active) | -0.007 | 0.136 | -0.016 | 0.597 (active) | 0.169 | -0.01 | -0.09 | -0.062 | 0.047 | -0.149 | -0.044 | -0.156 | 0.065 | -0.051 | -0.073 | 0.204 | 0.01 | -0.002
13 | ABCC5 (UniProt O15440) | -0.075 | 0.027 | 0.023 | -0.028 | 0.024 | -0.031 | -0.069 | -0.003 | 0.028 | 0.075 | 0.107 | -0.028 | 0.007 | 0.002 | -0.02 | 0.019 | 0.116 | -0.003 | -0.039 | 0.026
14 | ANKZF1 (UniProt Q9H8Y5) | -0.063 | -0.055 | 0.036 | -0.001 | -0.036 | 0.004 | -0.076 | -0.002 | 0.214 | 0.066 | -0.146 | -0.093 | 0.034 | 0.088 | 0.04 | 0.123 | 0.167 | 0.156 | 0.119 | -0.274
15 | ATAD3B (UniProt Q5T9A4) | -0.076 | -0.167 | 0.093 | -0.045 | -0.018 | 0.112 | -0.026 | 0.005 | 0.167 | -0.339 (active) | -0.047 | -0.101 | 0.091 | -0.009 | -0.084 | 0.096 | 0.25 | 0 | 0.125 | 0.033
16 | AGRN (UniProt O00468) | 0.042 | -0.001 | 0.005 | 0.065 | -0.018 | 0.053 | 0.016 | -0.012 | 0.062 | -0.02 | 0.062 | 0.065 | -0.009 | -0.01 | 0 | -0.119 | 0.032 | -0.164 | 0.034 | 0.014
